ChEMBL document CHEMBL3433997, “St. Jude Leishmania screening dataset” (2016)
Values joined by “and” are separate entries in the source; they are usually repeats but may differ in a detail not shown here. Equal entries are not always repeated.

Target: Hexose transporter 1 (Plasmodium falciparum) (UniProt O97467)
Assay: ST_JUDE_LEISH: Cytotoxicity at 2uM final concentration against transgenic Leishmania Mexicana promastigotes LmPfHT that are glucose transport deficient and complemented with the Plasmodium falciparum hexose transporter. Activity is measured by DNA content using SYBR green in vitro
Format: functional

Row | Compound | inhibition
1 | O=C(NCC(=O)N1CCC[C@H]1C(=O)O)[C@@H](Cc1ccccc1)NC(=O)[C@@H]1CCCN1C(=O)CCCc1ccc(O)cc1 | -1.36%
2 | O=C(/C=C/c1ccc(Cl)c(Cl)c1)N1CCC(CN2CCC(c3c[nH]c4ccccc34)C(O)C2)CC1 (stereo not given) | 2.3%
3 | O=C(C=Cc1ccccc1Br)NC1CCC(CN2CCC(c3c[nH]c4ccccc34)CC2)CC1 (stereo not given) | 3.62% and 2.4%
4 | Cc1ccc(CC(C)NCC(O)c2cccc(C(F)(F)F)c2)cc1F (stereo not given) | 6.24%
5 | COc1ccc(CCNCc2ccc3nc(N)c(C)cc3c2)cc1 | 2.14%
6 | CNCCN(C)C(=O)Oc1c(Br)c(C)nc(C)c1-c1ccc(Oc2ccc(OC(F)(F)F)cc2)cc1 | 3.16%
7 | Cc1ccc(C(=O)Nc2ccnc(N(C)C3CCN(Cc4cccc(O)c4)CC3)c2)cn1 | 1.94%
8 | COc1ccc(CC(C)NCC(O)c2cccc(Cl)c2F)cc1 (stereo not given) | -0.19%
9 | Cc1cc(N(C)C2CCN(C)CC2)nc(Nc2ccc(Cl)cc2)n1 | -2.68%
10 | O=C(/C=C/c1ccsc1)NC1CCC(CN2CCC(c3c[nH]c4ccccc34)CC2)CC1 (stereo not given) | -2.35%
11 | CC[C@H]1CN2CC[C@H]1C[C@H]2[C@H](O)c1cc(/C=C/c2ccccc2)nc2ccc(OC)cc12 | -0.83%
12 | COc1ccc2[nH]cc(C3=CCN(Cc4ccccc4)CC3)c2c1 | 2.34%
13 | N#Cc1c(Cl)cccc1Oc1ccc(S(=O)(=O)NC2CCC(CN3CCC(c4c[nH]c5ccccc45)CC3)CC2)cc1 (stereo not given) | 1.87% and 1.07%
14 | C[C@@H](CC1CCCCC1)NCc1ccccc1O | 11.1%
15 | CC[C@H]1CN2CC[C@H]1C[C@H]2[C@H](O)c1cc(/C=C/c2ccc(F)cc2)nc2ccc(OC)cc12 | 1.87%
